In assay [1] the target is human Tyrosine Protein Kinase Receptor Tie-2 (Tie2), TEK (gene 7010) (UniProt Q02763). Description: NVS_ENZ_hTie2: NovaScreen (NVS) Enzymatic Assay for human Tyrosine Protein Kinase Receptor Tie-2 (Tie2) (AID 2283225). In a few lines: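 Recombinant human Tie2 kinase activity was read cell-free by fluorescence with electrophoretic mobility shift, 1 hour after dosing. The screen used 25 uM in duplicate, then concentration-response up to 50 uM. Signal loss was scored against DMSO.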

In assay [2] the target is human Protein Tyrosine Phosphatase Receptor Type F (PTPRF), PTPRF (gene 5792) (UniProt P10586). Description: NVS_ENZ_hPTPRF: NovaScreen (NVS) Enzymatic Assay for human Protein Tyrosine Phosphatase Receptor Type F (PTPRF) (AID 2283213). In a few lines:
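Cell-free fluorescence enzyme assay with recombinant protein and substrate; product separated by electrophoretic mobility shift. Read 1 h after dosing, single 25 uM duplicate screen, then concentration-response up to 50 uM; loss of signal vs DMSO.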

The target of assay [3] is human Protein Tyrosine Phosphatase Receptor Type M (PTPRM), PTPRM (gene 5797) (UniProt P28827). Description: NVS_ENZ_hPTPRM: NovaScreen (NVS) Enzymatic Assay for human Protein Tyrosine Phosphatase Receptor Type M (PTPRM) (AID 2283215). In a few lines:
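Cell-free recombinant PTPRM with fluorogenic substrate; product separated from substrate by electrophoretic mobility shift and read by fluorescence, 1.33 h after dosing. Primary screen single concentration (25 uM) in duplicate; actives retested in concentration series; loss of signal versus DMSO.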

In assay [4] the target is human Raf-1 Proto-Oncogene, serine/threonine Kinase (RAF1), RAF1 (gene 5894) (UniProt P04049). Description: NVS_ENZ_hRAF1: NovaScreen (NVS) Enzymatic Assay for human Raf-1 Proto-Oncogene, serine/threonine Kinase (RAF1) (AID 2283216). In a few lines: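 Cell-free recombinant kinase with specific fluorescent substrate, product separated by electrophoretic mobility shift; read 1 h after dosing. Primary screen at 25 uM in duplicate; hits then run in concentration-response up to 50 uM, fitted as loss of signal versus DMSO.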
Sequence of human Raf-1 Proto-Oncogene, serine/threonine Kinase (RAF1), RAF1 (gene 5894) (P04049 whole entry, looked up): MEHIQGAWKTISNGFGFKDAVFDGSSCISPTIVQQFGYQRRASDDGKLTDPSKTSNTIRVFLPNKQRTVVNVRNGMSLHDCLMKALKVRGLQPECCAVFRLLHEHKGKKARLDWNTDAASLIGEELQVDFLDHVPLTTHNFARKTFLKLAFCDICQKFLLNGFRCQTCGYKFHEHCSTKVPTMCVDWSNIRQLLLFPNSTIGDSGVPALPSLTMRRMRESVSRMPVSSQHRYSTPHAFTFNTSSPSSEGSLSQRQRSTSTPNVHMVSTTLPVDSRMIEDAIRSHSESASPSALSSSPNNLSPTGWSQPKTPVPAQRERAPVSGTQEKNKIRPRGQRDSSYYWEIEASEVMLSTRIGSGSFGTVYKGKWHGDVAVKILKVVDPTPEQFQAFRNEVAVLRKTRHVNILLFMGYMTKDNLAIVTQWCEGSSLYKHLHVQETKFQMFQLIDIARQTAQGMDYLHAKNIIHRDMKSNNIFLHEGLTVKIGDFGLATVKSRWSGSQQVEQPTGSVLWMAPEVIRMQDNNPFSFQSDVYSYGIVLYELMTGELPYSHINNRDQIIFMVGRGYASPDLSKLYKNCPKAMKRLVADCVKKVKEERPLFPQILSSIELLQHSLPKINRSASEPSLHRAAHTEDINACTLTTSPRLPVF

Assay [5] addresses human SRC Proto-Oncogene, Non-receptor Tyrosine Kinase (SRC), SRC (gene 6714) (UniProt P12931). The assay is described as follows: NVS_ENZ_hSRC: NovaScreen (NVS) Enzymatic Assay for human SRC Proto-Oncogene, Non-receptor Tyrosine Kinase (SRC) (AID 2283223). As to the method: NVS_ENZ_hSRC is a biochemical, single-readout assay that uses extracted gene-proteins in a cell-free assay. Measurements were taken 1 hour after chemical dosing in a 384-well plate.NVS_ENZ_hSRC is one of one assay component(s) measured or calculated from the NVS_ENZ_hSRC assay. It is designed to make measurements of enzyme activity, a form of enzyme reporter, as detected with fluorescence intensity signals by Fluorescence and electrophoretic mobility shift technology.Data from the assay component NVS_ENZ_hSRC was analyzed into 1 assay endpoint. This assay endpoint, NVS_ENZ_hSRC, was analyzed in the positive analysis fitting direction relative to DMSO as the negative control and baseline of activity. Using a type of enzyme reporter, loss-of-signal activity can be used to understand changes in the enzymatic activity as they relate to the gene SRC. Furthermore, this assay endpoint can be referred to as a primary readout, because this assay has produced multiple assay endpoints where this one serves a enzymatic activity function. To generalize the intended target to other relatable targets, this assay endpoint is annotated to the kinase intended target family, where the subfamily is non-receptor tyrosine kinase. […]

In assay [6] the target is human Protein Tyrosine Phosphatase Receptor Type C (PTPRC), PTPRC (gene 5788) (UniProt P08575). The assay is described as follows: NVS_ENZ_hPTPRC: NovaScreen (NVS) Enzymatic Assay for human Protein Tyrosine Phosphatase Receptor Type C (PTPRC) (AID 2283212). As to the method:
NVS_ENZ_hPTPRC is a biochemical, single-readout assay that uses extracted gene-proteins from yeast cells in a cell-free assay. Measurements were taken 1 hour after chemical dosing in a 96-well plate.NVS_ENZ_hPTPRC is one of one assay component(s) measured or calculated from the NVS_ENZ_hPTPRC assay. It is designed to make measurements of enzyme activity, a form of enzyme reporter, as detected with absorbance signals by Colorimetric technology.Data from the assay component NVS_ENZ_hPTPRC was analyzed into 1 assay endpoint. This assay endpoint, NVS_ENZ_hPTPRC, was analyzed in the positive analysis fitting direction relative to DMSO as the negative control and baseline of activity. Using a type of enzyme reporter, loss-of-signal activity can be used to understand changes in the enzymatic activity as they relate to the gene PTPRC. Furthermore, this assay endpoint can be referred to as a primary readout, because this assay has produced multiple assay endpoints where this one serves a enzymatic activity function. To generalize the intended target to other relatable targets, this assay endpoint is annotated to the phosphatase intended target family, where the subfamily is receptor tyrosine phosphatase.
Binding assays used specific radioligands (tritiated, iodinated) with non-radioactive competitive displacement ligands in agonist or antagonist protocols (as indicated) and various reference compounds and inhibitors to titrate specific binding to receptors and transporters. Most enzyme assays (CYPs, kinases, phosphatases, proteases, HDACs) used recombinant protein and specific substrates (fluorescence mostly, some colorimetric and radioactive) and inhibitors, followed by a biochemical separation of substrate and product. All assays for the biochemical HTS were initially run in duplicate at a single concentration (10 uM for CYP450 assays and 25 uM for all others). […]

In assay [7] the target is human Tropomyosin Receptor Kinase A (TRKA), NTRK1 (gene 4914) (UniProt P04629). Description: NVS_ENZ_hTrkA: NovaScreen (NVS) Enzymatic Assay for human Tropomyosin Receptor Kinase A (TRKA) (AID 2283224). In a few lines: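 Recombinant human TrkA activity read after 1 h by fluorescence with electrophoretic mobility shift separating substrate and product. Primary screen in duplicate at 25 uM; actives were rerun in concentration-response up to 50 uM. Loss of signal versus DMSO.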

Assay [8] deals with human Sirtuin 1 (SIRT1), SIRT1 (gene 23411) (UniProt Q96EB6). Description: NVS_ENZ_hSIRT1: NovaScreen (NVS) Enzymatic Assay for human Sirtuin 1 (SIRT1) (AID 2283219). In a few lines: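 Cell-free recombinant SIRT1 with a fluorescent substrate; substrate and product separated by electrophoretic mobility shift and read by fluorescence intensity, 1 h after dosing. Primary screen at 25 uM in duplicate; hits re-run in concentration-response up to 50 uM, relative to DMSO.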
Sequence of human Sirtuin 1 (SIRT1), SIRT1 (gene 23411) (Q96EB6 whole entry, looked up): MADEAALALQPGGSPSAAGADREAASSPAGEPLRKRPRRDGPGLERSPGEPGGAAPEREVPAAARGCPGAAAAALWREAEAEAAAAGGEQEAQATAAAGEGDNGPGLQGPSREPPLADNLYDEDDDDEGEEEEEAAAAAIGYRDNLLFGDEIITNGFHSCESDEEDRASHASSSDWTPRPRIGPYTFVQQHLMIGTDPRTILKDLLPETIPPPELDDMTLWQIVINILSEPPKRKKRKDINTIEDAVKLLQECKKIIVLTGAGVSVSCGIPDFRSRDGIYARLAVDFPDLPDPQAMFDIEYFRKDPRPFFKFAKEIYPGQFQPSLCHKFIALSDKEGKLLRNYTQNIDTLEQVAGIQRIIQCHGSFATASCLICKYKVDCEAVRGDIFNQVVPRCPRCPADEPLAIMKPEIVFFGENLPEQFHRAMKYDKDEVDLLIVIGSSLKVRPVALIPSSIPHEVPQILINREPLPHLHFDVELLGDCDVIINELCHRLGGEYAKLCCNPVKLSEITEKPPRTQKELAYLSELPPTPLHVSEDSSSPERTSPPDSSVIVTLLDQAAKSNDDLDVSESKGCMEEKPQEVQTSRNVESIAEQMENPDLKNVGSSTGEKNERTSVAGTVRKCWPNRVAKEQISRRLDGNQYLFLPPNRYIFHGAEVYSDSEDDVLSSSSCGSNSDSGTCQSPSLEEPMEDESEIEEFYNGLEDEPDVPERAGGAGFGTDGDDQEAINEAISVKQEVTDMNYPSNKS

Assay [9] deals with human Rho Associated Coiled-coil Containing Protein Kinase 1 (ROCK1), ROCK1 (gene 6093) (UniProt Q13464). The assay is described as follows: NVS_ENZ_hROCK1: NovaScreen (NVS) Enzymatic Assay for human Rho Associated Coiled-coil Containing Protein Kinase 1 (ROCK1) (AID 2283214). In a few lines: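 Cell-free recombinant human ROCK1 activity assay; fluorescent substrate and product separated by electrophoretic mobility shift, read 1 h after dosing. Screened in duplicate at 25 uM; loss of signal versus DMSO baseline scored as inhibition.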

For assay [10], the target named is human Sirtuin 2 (SIRT2), SIRT2 (gene 22933) (UniProt Q8IXJ6). Description: NVS_ENZ_hSIRT2: NovaScreen (NVS) Enzymatic Assay for human Sirtuin 2 (SIRT2) (AID 2283217). The procedure, abridged: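 Cell-free recombinant human SIRT2, fluorescent substrate with product separated by electrophoretic mobility shift, 1 hr. Screened in duplicate at 25 uM; hits rerun singly in concentration-response up to 50 uM, relative to DMSO.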
Sequence of human Sirtuin 2 (SIRT2), SIRT2 (gene 22933) (Q8IXJ6 whole entry, looked up): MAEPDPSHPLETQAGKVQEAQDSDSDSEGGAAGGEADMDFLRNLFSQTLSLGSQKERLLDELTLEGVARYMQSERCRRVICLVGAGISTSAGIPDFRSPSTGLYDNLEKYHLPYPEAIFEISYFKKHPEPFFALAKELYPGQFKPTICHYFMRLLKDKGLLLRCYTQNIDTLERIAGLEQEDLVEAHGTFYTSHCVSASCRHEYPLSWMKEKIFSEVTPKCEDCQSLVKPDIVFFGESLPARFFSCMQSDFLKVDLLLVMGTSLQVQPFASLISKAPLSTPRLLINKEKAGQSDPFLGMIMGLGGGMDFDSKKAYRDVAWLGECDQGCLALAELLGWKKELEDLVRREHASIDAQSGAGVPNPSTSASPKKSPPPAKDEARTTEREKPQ

Inconclusive results are not listed. Active and inactive are the calls of the source. How the source made its calls: active means hit-call score of the fitted dose curve at least 0.9, where 1 is the maximum; inconclusive means response in the unintended direction; inactive means score below 0.9.

Sequence of human Protein Tyrosine Phosphatase Receptor Type M (PTPRM), PTPRM (gene 5797) (P28827 whole entry, looked up): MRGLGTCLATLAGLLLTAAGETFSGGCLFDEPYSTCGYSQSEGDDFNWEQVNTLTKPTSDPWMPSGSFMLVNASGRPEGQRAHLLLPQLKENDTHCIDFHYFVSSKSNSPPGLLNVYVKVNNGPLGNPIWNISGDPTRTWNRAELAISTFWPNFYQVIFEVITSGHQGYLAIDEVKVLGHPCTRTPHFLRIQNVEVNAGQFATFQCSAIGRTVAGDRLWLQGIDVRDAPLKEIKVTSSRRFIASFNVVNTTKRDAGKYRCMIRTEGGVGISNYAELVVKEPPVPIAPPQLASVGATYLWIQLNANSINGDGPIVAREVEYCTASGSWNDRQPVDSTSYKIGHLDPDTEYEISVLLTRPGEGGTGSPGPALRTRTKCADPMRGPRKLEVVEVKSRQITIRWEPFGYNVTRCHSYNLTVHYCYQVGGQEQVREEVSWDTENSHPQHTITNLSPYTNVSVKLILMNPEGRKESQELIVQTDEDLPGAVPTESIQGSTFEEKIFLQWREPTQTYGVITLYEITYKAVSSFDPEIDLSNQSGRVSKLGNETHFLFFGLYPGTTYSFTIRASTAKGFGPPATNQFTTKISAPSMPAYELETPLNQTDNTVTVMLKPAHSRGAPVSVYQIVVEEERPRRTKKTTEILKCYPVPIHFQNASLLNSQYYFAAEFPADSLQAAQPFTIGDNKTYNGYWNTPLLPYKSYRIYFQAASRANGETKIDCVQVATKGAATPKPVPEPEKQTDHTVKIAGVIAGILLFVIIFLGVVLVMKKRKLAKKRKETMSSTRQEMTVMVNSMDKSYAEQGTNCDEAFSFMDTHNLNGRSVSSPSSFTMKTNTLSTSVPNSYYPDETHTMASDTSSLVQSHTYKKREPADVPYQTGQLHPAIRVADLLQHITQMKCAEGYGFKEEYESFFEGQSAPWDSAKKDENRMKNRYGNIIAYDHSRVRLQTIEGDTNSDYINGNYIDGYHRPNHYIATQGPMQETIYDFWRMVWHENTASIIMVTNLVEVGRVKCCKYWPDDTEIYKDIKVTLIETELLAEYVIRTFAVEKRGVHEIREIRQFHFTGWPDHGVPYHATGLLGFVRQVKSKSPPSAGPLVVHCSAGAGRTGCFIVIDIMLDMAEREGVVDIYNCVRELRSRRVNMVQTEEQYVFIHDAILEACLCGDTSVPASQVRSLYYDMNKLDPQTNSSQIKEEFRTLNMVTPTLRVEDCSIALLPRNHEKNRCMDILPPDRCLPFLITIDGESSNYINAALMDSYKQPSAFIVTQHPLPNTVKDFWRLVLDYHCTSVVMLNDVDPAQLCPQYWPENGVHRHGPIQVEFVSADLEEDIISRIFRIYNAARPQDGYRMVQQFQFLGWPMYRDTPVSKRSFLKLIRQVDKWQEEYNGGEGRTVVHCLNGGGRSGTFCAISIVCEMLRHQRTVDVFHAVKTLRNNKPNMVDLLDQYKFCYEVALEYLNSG
Sequence of human Protein Tyrosine Phosphatase Receptor Type C (PTPRC), PTPRC (gene 5788) (P08575 whole entry, looked up): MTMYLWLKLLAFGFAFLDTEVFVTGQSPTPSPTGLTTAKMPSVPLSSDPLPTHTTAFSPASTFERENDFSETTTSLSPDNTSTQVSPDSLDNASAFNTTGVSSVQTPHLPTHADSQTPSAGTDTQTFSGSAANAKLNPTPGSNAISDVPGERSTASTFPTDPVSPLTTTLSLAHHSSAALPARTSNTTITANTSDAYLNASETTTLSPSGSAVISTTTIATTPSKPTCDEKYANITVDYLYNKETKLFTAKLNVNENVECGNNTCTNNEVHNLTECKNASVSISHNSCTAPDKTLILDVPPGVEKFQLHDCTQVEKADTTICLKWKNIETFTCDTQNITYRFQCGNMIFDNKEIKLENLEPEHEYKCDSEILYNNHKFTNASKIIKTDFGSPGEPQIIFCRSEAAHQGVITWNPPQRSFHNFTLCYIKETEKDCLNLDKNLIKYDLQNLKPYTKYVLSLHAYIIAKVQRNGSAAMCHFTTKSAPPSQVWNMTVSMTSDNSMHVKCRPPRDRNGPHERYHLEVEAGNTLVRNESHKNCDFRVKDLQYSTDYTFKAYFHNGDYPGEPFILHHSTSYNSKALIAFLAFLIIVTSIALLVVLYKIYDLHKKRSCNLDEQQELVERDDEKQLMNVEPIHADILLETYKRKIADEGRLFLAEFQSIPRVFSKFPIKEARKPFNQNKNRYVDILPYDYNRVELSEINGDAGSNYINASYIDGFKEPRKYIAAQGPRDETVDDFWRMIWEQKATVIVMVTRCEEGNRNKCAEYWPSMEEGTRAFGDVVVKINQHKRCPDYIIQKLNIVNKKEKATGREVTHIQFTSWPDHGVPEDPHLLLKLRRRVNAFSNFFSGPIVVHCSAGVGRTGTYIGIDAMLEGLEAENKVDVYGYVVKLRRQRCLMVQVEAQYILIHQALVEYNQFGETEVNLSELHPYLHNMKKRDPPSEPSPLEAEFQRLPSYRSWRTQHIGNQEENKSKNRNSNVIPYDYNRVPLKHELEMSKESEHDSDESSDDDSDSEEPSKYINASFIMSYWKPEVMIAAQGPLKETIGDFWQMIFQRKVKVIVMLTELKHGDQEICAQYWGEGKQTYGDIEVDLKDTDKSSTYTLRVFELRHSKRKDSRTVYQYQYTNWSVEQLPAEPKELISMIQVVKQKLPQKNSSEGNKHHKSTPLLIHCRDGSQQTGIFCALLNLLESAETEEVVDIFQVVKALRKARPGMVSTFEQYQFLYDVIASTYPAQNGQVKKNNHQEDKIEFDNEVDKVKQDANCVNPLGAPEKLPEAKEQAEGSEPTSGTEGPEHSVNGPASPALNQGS
Sequence of human SRC Proto-Oncogene, Non-receptor Tyrosine Kinase (SRC), SRC (gene 6714) (P12931 whole entry, looked up): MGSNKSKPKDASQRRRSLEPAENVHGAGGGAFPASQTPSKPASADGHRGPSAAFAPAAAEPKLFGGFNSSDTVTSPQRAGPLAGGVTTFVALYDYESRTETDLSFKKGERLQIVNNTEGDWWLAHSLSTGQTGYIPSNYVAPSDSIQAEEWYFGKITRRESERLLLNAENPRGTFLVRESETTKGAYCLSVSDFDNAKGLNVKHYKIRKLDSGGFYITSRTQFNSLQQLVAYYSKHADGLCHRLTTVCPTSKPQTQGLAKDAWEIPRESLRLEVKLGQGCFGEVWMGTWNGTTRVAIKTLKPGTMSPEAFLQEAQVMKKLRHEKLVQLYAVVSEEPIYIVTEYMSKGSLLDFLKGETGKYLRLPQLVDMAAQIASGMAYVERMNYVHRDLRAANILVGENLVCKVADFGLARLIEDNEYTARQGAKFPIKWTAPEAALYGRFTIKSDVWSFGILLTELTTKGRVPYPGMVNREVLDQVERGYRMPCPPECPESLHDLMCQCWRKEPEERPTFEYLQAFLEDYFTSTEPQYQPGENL

As for `O=C1c2ccccc2C(=O)C1C(=O)C(c1ccccc1)c1ccc(Cl)cc1` (configuration not stated), the AC50 in [1] was 2.26 µM (active).
Take `CC(C)O.CC(C)O.OCCN(CCO)CCO.OCCN(CCO)CCO.[Ti]`: the AC50 in assay [2] is 3.38 µM (active); in assay [3], 0.119 µM (active); in assay [5], 0.00229 µM (active); in assay [1], 3.53 µM (active). Moreover, the call in assay [4] was inactive.
`CCCCCCCCCCCCc1cccc(S(=O)(=O)O)c1`: the AC50 in assay [6] was 6.82 µM (active); in [3], 14.4 µM (active); in assay [4], 28.8 µM (active); in assay [7], 36.3 µM (active); in assay [1], 12.4 µM (active).
Regarding `Oc1cc(Cl)c(Cl)cc1Cl`, the compound was classed as inactive in assay [4].
In the case of `OCCN(CCO)CCO`, the compound was classed as inactive in assay [8].
As for `COc1ccccc1N`, the results for the AC50 in assay [6] and in [8] were 17.5 µM (active) and 25.4 µM (active), respectively.
With `O=C(O)C1(c2ccc3c(c2)OC[C@H](Cc2ccc(-c4ccccc4)cc2)[C@H]3O)CCCC1`, in assay [9], the outcome was inactive.
In the case of `N#Cc1cccnc1`, the call in assay [9], in assay [10], in assay [5] and in assay [1] was inactive.
For the compound `O=C(N[C@H]1CN2CCC1CC2)c1ccc2c(c1)OCCO2`, the outcome in [4] and in assay [1] was inactive.
As to `CCCCCCCCCCCCOS(=O)(=O)O`, the AC50 in [4] is 25 µM (active); in [1], 26.9 µM (active).
For the compound `Clc1cccc(Cl)c1Cl`, the result in assay [2], in assay [3], in assay [4], in [8] and in [1] was inactive.
In the case of `O=C(O)CC(O)(CC(=O)O)C(=O)O`, the call in assay [4] was inactive.
`CN(C)C(=S)S`: the AC50 in assay [6] was 7.44 µM (active).
With `COc1nn(C(=O)NS(=O)(=O)c2ccccc2OC(F)(F)F)c(=O)n1C`, the half-maximal activity concentration (AC50) in assay [1] was 24.5 µM (active).

Source of the values: PubChem BioAssay (EPA / NIEHS).
